{"source": "PubChem BioAssay (Tox21)", "note": "Inconclusive results are not listed. Calls of active or inactive are those of the source. Calls follow the shape of the dose curve; as a rule, active = well fitted cell-killing curve with a large enough effect in the repeat runs; inconclusive = weak or mixed curves, or effect the other way; inactive = flat fitted curve, though single readings scatter. % is scaled to controls: 0 for no effect and ±100 for the full control effect; potency is read from the fitted curve at half-maximal effect.", "data": [{"assay": "Caspase-3/7 induction in HepG2 cells by small molecules, qHTS cell viability counter screen (AID 1346981); also: nearly all actives have a fitted effect of over 30% in size", "conditions": "CellTiter-Fluor fluorescence, 17 h; series mostly up to 92.4 µM; activity change, negative = cytotoxicity: at the top concentration", "from_the_text": "U.S. Tox21 Program National Center for Advancing Translational Sciences [NCATS] NIH Chemical Genomics Center [NCGC] U.S. Environmental Protection Agency [EPA] National Institutes of Environmental Health Sciences [NIEHS] National Toxicology Program [NTP] U.S. Food and Drug Administration [FDA] Tox21 Assay Overview: Apoptosis is a process of programmed cell death and plays a central role in the development of multicellular organisms. It is a highly regulated process and induces cell death by activating caspases, which are the members of cysteine aspartic acid-specific protease (caspase) family. Caspases involved in apoptosis are classified by their mechanism of action as initiator caspases (caspase-2, -8, -9 and -10) and executioner caspases (caspase-3, -6, and -7). Inhibition of apoptosis results in number of cancers, autoimmune diseases, inflammatory diseases and viral infection. To identify small molecule compounds that induce apoptosis, a homogeneous, luminescent Caspase-Glo 3/7 assay was used. Wild type HepG2 cells were used to screen Tox21 libraries for identifying caspase-3/7 activity inducers. Also cytotoxicity of the compounds was tested in parallel by measuring the cell viability using CellTiter-Fluor assay system in the same wells.\nTox21 Assay Protocol Summary: HepG2 cells were dispensed at 2,000 per well in 5uL of culture medium into white solid bottom 1536-well plates (Corning Life Sciences, Corning, NY) using a Multidrop Combi (Thermo Scientific, Waltham, MA) dispenser. The assay plates were incubated at 37 C and 5% CO2 for 5hr, and then 23nL of compounds dissolved in DMSO and positive control were transferred using a Pintool station ([…], San Diego, CA). The assay plates were incubated at 37C and 5% CO2 for 17hr. For cytotoxicity read, after 16hr incubation at 37C, 1uL CellTiter-Fluor reagent (Promega Corporation, Madison, WI) was added to each well of the assay plates using Flying Reagent Dispenser (FRD, Aurora Discovery, San Diego, CA). After 1hr incubation at 37C and 5% CO2, the fluorescence signal was quantified using a ViewLux plate reader (PerkinElmer, Shelton, CT).", "values": [{"smiles": "CCCCCCCCCCCCCCCCC(C(=O)O)C(O)(CC(=O)O)C(=O)O", "note": "(stereo not given)", "activity change, negative = cytotoxicity": "-4.88% [at 42.5 µM] (inactive)"}, {"smiles": "O=C(O)CN(CCCN(CC(=O)O)CC(=O)O)CC(=O)O", "activity change, negative = cytotoxicity": "-12.2% [at 19 µM] (inactive)"}, {"smiles": "CS(=O)(=O)c1ccc([C@@H](CC2CCCC2)C(=O)Nc2cnccn2)cc1Cl", "Potency": "61.1 µM (active)"}, {"smiles": "N#Cc1ccc(C/C(=N/NC(=O)Nc2ccc(OC(F)(F)F)cc2)c2cccc(C(F)(F)F)c2)cc1", "activity change, negative = cytotoxicity": "-0.99% (inactive)"}, {"smiles": "[Cl][Dy]([Cl])[Cl]", "activity change, negative = cytotoxicity": "2.03% (inactive)"}, {"smiles": "Oc1cccc2c(O)cccc12", "activity change, negative = cytotoxicity": "-1.67% (inactive)"}, {"smiles": "CCCCCCCCCC[N+](C)(CCCCCCCCCC)CCC[Si](OC)(OC)OC", "Potency": "61.1 µM (active)"}, {"smiles": "CSc1ccc(O)cc1C", "activity change, negative = cytotoxicity": "-4.47% (inactive)"}, {"smiles": "C1=CCCC1", "activity change, negative = cytotoxicity": "-0.427% (inactive)"}, {"smiles": "O=c1cc[nH]cc1", "activity change, negative = cytotoxicity": "-10.6% (inactive)"}, {"smiles": "O=C1OCc2ccccc21", "activity change, negative = cytotoxicity": "2.54% (inactive)"}, {"smiles": "CCC(O)CO", "note": "(stereo not given)", "activity change, negative = cytotoxicity": "-5.71% (inactive)"}, {"smiles": "Oc1ccc(Cl)cc1C1CCCC1", "activity change, negative = cytotoxicity": "-2.46% (inactive)"}, {"smiles": "O=C1OC(=O)c2cc(-c3ccc4c(c3)C(=O)OC4=O)ccc21", "activity change, negative = cytotoxicity": "0.273% (inactive)"}, {"smiles": "O=C(c1ccccc1)c1ccc(Cl)cc1", "activity change, negative = cytotoxicity": "1.15% (inactive)"}, {"smiles": "C[C@H]1O[C@@H](O[C@H]2CC[C@@]3(C)[C@H](CC[C@@H]4[C@@H]3C[C@@H](O)[C@]3(C)[C@@H](C5=CC(=O)OC5)CC[C@]43O)C2)C[C@H](O)[C@@H]1O[C@H]1C[C@H](O)[C@H](O[C@H]2C[C@H](O)[C@H](O[C@@H]3O[C@H](CO)[C@@H](O)[C@H](O)[C@H]3O)[C@@H](C)O2)[C@@H](C)O1", "activity change, negative = cytotoxicity": "-1.77% [at 42.5 µM] (inactive)"}, {"smiles": "CCc1cccc(C)c1N(C(=O)C(=O)O)C(C)COC", "note": "(stereo not given)", "activity change, negative = cytotoxicity": "7.88% (inactive)"}, {"smiles": "CC(C)(C)c1cc(CCC(=O)OCCSCCOC(=O)CCc2cc(C(C)(C)C)c(O)c(C(C)(C)C)c2)cc(C(C)(C)C)c1O", "activity change, negative = cytotoxicity": "-1.61% [at 42.5 µM] (inactive)"}, {"smiles": "COc1c(Br)cc(Br)c(C)c1Br", "activity change, negative = cytotoxicity": "2.47% (inactive)"}, {"smiles": "CC(c1cc(C(C)(C)C)cc(C(C)(C)C)c1O)c1cc(C(C)(C)C)cc(C(C)(C)C)c1O", "activity change, negative = cytotoxicity": "7.65% (inactive)"}, {"smiles": "Cc1c[nH]c(=O)[nH]c1=O", "activity change, negative = cytotoxicity": "0.377% (inactive)"}, {"smiles": "O=C(Cl)c1ccc(Cl)cc1Cl", "activity change, negative = cytotoxicity": "5.27% (inactive)"}, {"smiles": "COc1cc([C@@H]2c3cc4c(cc3[C@@H](O[C@@H]3O[C@@H]5CO[C@@H](C)O[C@H]5[C@H](O)[C@H]3O)[C@H]3COC(=O)[C@H]23)OCO4)cc(OC)c1O", "activity change, negative = cytotoxicity": "-13.3% (inactive)"}, {"smiles": "C=C(C)CCO", "activity change, negative = cytotoxicity": "14.6% (inactive)"}, {"smiles": "O=C(O)C[C@H](O)C[C@H](O)/C=C/c1c(C2CC2)nc2ccccc2c1-c1ccc(F)cc1", "activity change, negative = cytotoxicity": "-8.1% [at 19 µM] (inactive)"}, {"smiles": "C1CCSC1", "activity change, negative = cytotoxicity": "8.53% (inactive)"}, {"smiles": "O=C(CCCCCCCCc1cccnc1)N1CCC(C=C(c2ccccc2)c2ccccc2)CC1", "activity change, negative = cytotoxicity": "10.7% (inactive)"}, {"smiles": "COc1cc2ncnc(Nc3cccc(Cl)c3)c2cc1OC", "activity change, negative = cytotoxicity": "-10% [at 19 µM] (inactive)"}, {"smiles": "COCCC(=O)OC", "activity change, negative = cytotoxicity": "1.05% (inactive)"}, {"smiles": "CCCCCc1ccc(O)cc1", "activity change, negative = cytotoxicity": "0.28% (inactive)"}, {"smiles": "CCOC(=O)C1=NN(c2ccc(Cl)cc2Cl)C(C)(C(=O)OCC)C1", "note": "(stereo not given)", "activity change, negative = cytotoxicity": "7.62% (inactive)"}, {"smiles": "CC1(C)[C@H](C(=O)OCc2cccc(Oc3ccccc3)c2)[C@@H]1C=C(Cl)Cl", "activity change, negative = cytotoxicity": "3.82% (inactive)"}, {"smiles": "CCNc1nc(NC(C)(C)C)nc(OC)n1", "activity change, negative = cytotoxicity": "-0.423% (inactive)"}, {"smiles": "CCCCCCCCCCCCN1CCCC1=O", "Potency": "61.1 µM (active)"}, {"smiles": "c1ccc(-c2nc3ccccc3[nH]2)cc1", "activity change, negative = cytotoxicity": "-3.12% (inactive)"}, {"smiles": "SC1CCCCC1", "activity change, negative = cytotoxicity": "2.93% (inactive)"}, {"smiles": "O=C1CCCCCCCCCCCCCC1", "activity change, negative = cytotoxicity": "7.71% (inactive)"}, {"smiles": "CCOc1nc(F)cc2nc(S(=O)(=O)Nc3c(Cl)cccc3C(=O)OC)nn12", "activity change, negative = cytotoxicity": "2.19% (inactive)"}, {"smiles": "CC/C=C(\\C)C=O", "activity change, negative = cytotoxicity": "2.96% (inactive)"}, {"smiles": "CC1(C)[C@H]2CC[C@]1(C)C(=O)C2", "activity change, negative = cytotoxicity": "-1.05% (inactive)"}]}]}
